An excerpt weighted towards active compounds, which were near 2.6% of everything screened.
TWEAK-Fn14 inh – inhibitors of TWEAK-Fn14 interaction signaling; TWEAK-stimulated Fn14 reporter cells, luciferase luminescence, 8 h; inhibition, % at 10 µM; 2% of 360,000 active; AID 1159606; in the data active = inhibition above about 50%
EWS-Fli block – blocks EWS/Fli oncoprotein-driven transcription | A673 NR0B1-luciferase reporter, viability-normalised | inhibition, % at 12.6 µM | 0.67% of 350,000 active | AID 651661;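 active = mean inhibition of at least 50% after viability correction, with every replicate also passing that limit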;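 also: firefly luciferase signal divided by Alamar Blue viability fluorescence both relative to DMSO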
LMP1 NFkB inh – reduces LMP1-driven NF-kappaB luciferase signal | AID 504558 | LMP1-induced NF-kappaB luciferase reporter cells, luminescence | 0.69% of 350,000 active | inhibition, % at 12.5 µM; in the data active = inhibition above about 41%
LGR2 antag – inhibitors of bursicon-induced Drosophila LGR2 receptor cAMP signaling; HEK293 LGR2, CRE-luciferase, bursicon-stimulated, 4 h; inhibition, % at 9.99 µM; 0.35% of 380,000 active; AID 720647;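 active = drop in luminescence signal, shown as inhibition above about 50% in the replicate tests, limit read from the data, passing the limit was not always enough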;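 also: agonist challenge used bursicon conditioned medium at about half maximal strength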
TROY signal inh – blocks TROY-dependent signaling in reporter cells; 0.98% of 360,000 active; Q293 LMP1-TROYcd NF-kB luciferase reporter, 4 h; inhibition, % at 10 µM;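 active = compounds whose plate-normalised and pattern-corrected inhibition of the luciferase reporter signal at the single screening dose is 50% or more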
Numbers stand for hits; ! = not active in a repeat.

For COc1ccc(N=C2SCC(=O)N2CCc2ccc(OC)c(OC)c2)cc1 the results were TWEAK-Fn14 inh inactive, EWS-Fli block inactive, LMP1 NFkB inh inactive and TROY signal inh inactive.
`C[C@@H]1CN([C@@H](C)CO)C(=O)c2cccc(NC(=O)c3nc4ccccc4s3)c2O[C@H]1CN(C)S(=O)(=O)c1cn(C)cn1` gave EWS-Fli block inactive and LGR2 antag inactive.
CCCCOc1cccc(C(=O)Nc2ccc(NC(=O)c3cccs3)cc2)c1 was read as TWEAK-Fn14 inh inactive, EWS-Fli block 53, LMP1 NFkB inh inactive, LGR2 antag inactive and TROY signal inh inactive.
Cc1sc2ncnc(N3CCC(C(=O)NNC(=O)COc4ccc(Br)cc4)CC3)c2c1C was read as TWEAK-Fn14 inh 88, EWS-Fli block inactive, LMP1 NFkB inh inactive, LGR2 antag inactive and TROY signal inh 74.
`CC(=O)Nc1ccccc1N(CC(O)Cn1c2ccccc2c2ccccc21)S(=O)(=O)c1ccc(C)cc1` (stereo not drawn) gave TWEAK-Fn14 inh 53, EWS-Fli block inactive, LMP1 NFkB inh inactive, LGR2 antag inactive and TROY signal inh inactive.
`O=C(Nc1nc2ccc(C(=O)N3CCCCC3)cc2s1)C1CCCCC1` gave TWEAK-Fn14 inh inactive, EWS-Fli block 54.4, LMP1 NFkB inh inactive, LGR2 antag inactive and TROY signal inh inactive.
`COc1ccc2c(c1)c1ccc3c(c1n2C)C(=O)C=CC3=O` gave TWEAK-Fn14 inh inactive, EWS-Fli block 60, LMP1 NFkB inh inactive, LGR2 antag inactive and TROY signal inh inactive.
Screening COc1ccc(NC(=O)N(C)C[C@H]2Oc3ccc(NC(=O)Cc4ccccc4)cc3CC(=O)N([C@@H](C)CO)C[C@@H]2C)cc1 returned EWS-Fli block inactive and LGR2 antag inactive.
For COc1ccc(/C=N\n2nnc3ccccc32)cc1 the results were TWEAK-Fn14 inh 90, LMP1 NFkB inh inactive and TROY signal inh inactive.
CCCc1ccc(-c2ccc(F)c(N)c2)nc1 was read as TWEAK-Fn14 inh 89, LMP1 NFkB inh 69, LGR2 antag 79 and TROY signal inh 63.
Screening O=C(N[C@@H]1C=C[C@@H](CC(=O)N2CCN(c3ccccc3)CC2)O[C@H]1CO)c1ccccc1 returned EWS-Fli block inactive and LGR2 antag inactive.
For O=C(NC1CC1)c1sc2ccccc2c1Cl the results were TWEAK-Fn14 inh inactive, EWS-Fli block inactive, LMP1 NFkB inh inactive, LGR2 antag inactive and TROY signal inh inactive.
Cc1cccc2sc(NNC(=O)c3cc(-c4cccs4)nc4ccccc34)nc12 was read as TWEAK-Fn14 inh 88, EWS-Fli block inactive, LMP1 NFkB inh inactive and TROY signal inh inactive.
COc1ccc(CN(C(=O)c2nsc(Cl)c2Cl)C(C(=O)NC2CCCC2)c2ccc(C)cc2)cc1 (stereo not drawn) was read as TWEAK-Fn14 inh inactive, EWS-Fli block inactive, LMP1 NFkB inh 54, LGR2 antag inactive and TROY signal inh inactive.
CC(=O)Nc1ccc(NC(=O)c2cc(-c3cc(C)cc(C)c3O)n[nH]2)cc1 was read as TWEAK-Fn14 inh inactive, EWS-Fli block inactive, LMP1 NFkB inh inactive, LGR2 antag inactive and TROY signal inh inactive.
Screening CNC[C@H]1Oc2ncc(C3=CCCCC3)cc2C(=O)N([C@@H](C)CO)C[C@H]1C returned EWS-Fli block inactive and LGR2 antag inactive.
For COCC(=O)Nc1ccc2c(c1)OC[C@@H](C)N(C(=O)NC(C)C)C[C@@H](C)[C@@H](OC)CN(C)C2=O the results were EWS-Fli block inactive and LGR2 antag inactive.
`COc1cccc(CNC(=O)COC(=O)c2nc(Cl)c(Cl)c(Cl)c2Cl)c1` gave TWEAK-Fn14 inh 94, EWS-Fli block inactive, LMP1 NFkB inh inactive, LGR2 antag inactive and TROY signal inh inactive.
For COc1cccc(-c2cnc3c(c2)C(=O)N([C@H](C)CO)C[C@@H](C)[C@@H](CN(C)CC2CCOCC2)O3)c1 the results were EWS-Fli block inactive and LGR2 antag inactive.
CN1CCN(C(=O)C[C@@H]2CC[C@H]3[C@@H](COC[C@@H](O)CN3C(=O)C3CC3)O2)CC1 was read as EWS-Fli block inactive and LGR2 antag inactive.
`CCCCC(CC)C(=O)O` (stereo not drawn) gave TWEAK-Fn14 inh inactive, EWS-Fli block inactive, LMP1 NFkB inh inactive, LGR2 antag inactive and TROY signal inh inactive.
`Fc1ccc(NC(=S)NNc2ncc(C(F)(F)F)cc2Cl)c(F)c1` gave TWEAK-Fn14 inh inactive, EWS-Fli block inactive, LMP1 NFkB inh 45, LGR2 antag inactive and TROY signal inh 61.
For CC(=O)c1c(C)[nH]c(C(=O)OCC(=O)Nc2cccc(S(=O)(=O)N(C)C)c2)c1C the results were TWEAK-Fn14 inh inactive, EWS-Fli block inactive, LMP1 NFkB inh inactive, LGR2 antag inactive and TROY signal inh inactive.
CCCCn1c(NC(=O)c2ccccc2)c(C#N)c2nc3ccccc3nc21 was read as TWEAK-Fn14 inh 64.0, LMP1 NFkB inh inactive and TROY signal inh 68.0.
For COc1ccc(C2NC3=C(CCC3)C3(C#N)C(OC)(OC)N=C(N)C23C#N)cc1 (stereo not drawn) the results were TWEAK-Fn14 inh 96, LMP1 NFkB inh 62 and TROY signal inh 54.
For CN(c1cccc(NC(=O)CN(c2ccc(C34CC5CC(CC(C5)C3)C4)cc2)S(C)(=O)=O)c1)S(C)(=O)=O the results were TWEAK-Fn14 inh 60.7, LMP1 NFkB inh inactive and TROY signal inh inactive.
For O=C(Nc1ccccc1Cl)C1CCCN(S(=O)(=O)c2cccc3cccnc23)C1 (stereo not drawn) the results were TWEAK-Fn14 inh inactive, EWS-Fli block inactive, LMP1 NFkB inh inactive, LGR2 antag inactive and TROY signal inh inactive.
Cc1ccc(C(=O)NS(=O)(=O)c2ccc(C)cc2)cc1 was read as TWEAK-Fn14 inh inactive, EWS-Fli block inactive, LMP1 NFkB inh inactive, LGR2 antag inactive and TROY signal inh inactive.
For Cc1ccc2cc(/C=N/NC(=O)c3ccccc3O)c(Cl)nc2c1 the results were TWEAK-Fn14 inh inactive, LMP1 NFkB inh inactive, LGR2 antag inactive and TROY signal inh 64.9.
Screening COc1ccc(NC(=O)Nc2ccc3c(c2)C(=O)N([C@H](C)CO)C[C@@H](C)[C@H](CN(C)Cc2ccc(C(F)(F)F)cc2)OCCCC[C@H](C)O3)cc1 returned EWS-Fli block 61 and LGR2 antag inactive.
`CCN(c1ccccc1)S(=O)(=O)c1ccc(Cl)c(NC(=O)Nc2ccc(Cl)cc2C#N)c1` gave TWEAK-Fn14 inh inactive, EWS-Fli block inactive, LMP1 NFkB inh 85, LGR2 antag inactive and TROY signal inh inactive.
`O=c1c(C=NCc2cccnc2)c(C(F)(F)F)[nH]n1-c1nc2ccccc2s1` gave TWEAK-Fn14 inh 77, EWS-Fli block inactive, LMP1 NFkB inh inactive, LGR2 antag 58 and TROY signal inh inactive.
Screening CC(CNC1CCCCC1)OC(=O)c1ccccc1 (stereo not drawn) returned TWEAK-Fn14 inh inactive, EWS-Fli block inactive, LMP1 NFkB inh 62.5, LGR2 antag inactive and TROY signal inh inactive.
Screening COc1ccc(/C=N/N2C(=O)CSC2=S)cc1 returned TWEAK-Fn14 inh inactive, LMP1 NFkB inh inactive and TROY signal inh inactive.
`C[C@@H]1CN([C@@H](C)CO)C(=O)Cc2cc(NC(=O)CCCCCC(=O)Nc3ccccc3N)ccc2O[C@@H]1CN(C)Cc1ccc(-c2ccccc2)cc1` gave EWS-Fli block inactive.
Screening C[C@@H]1CN([C@H](C)CO)C(=O)Cc2cc(NC(=O)C3CC3)ccc2O[C@@H]1CN(C)C(=O)Nc1ccc2c(c1)OCO2 returned EWS-Fli block inactive and LGR2 antag inactive.
CCn1c(SC(C)C(=O)OC)nnc1-c1c[nH]c2ccccc12 (stereo not drawn) was read as TWEAK-Fn14 inh inactive, EWS-Fli block inactive, LMP1 NFkB inh 75.1, LGR2 antag inactive and TROY signal inh inactive.
For Cc1ccc(OCC(=O)NC2=NCCS2)cc1 the results were TWEAK-Fn14 inh inactive, LMP1 NFkB inh inactive and TROY signal inh inactive.

Screens: PubChem BioAssay, several laboratories
